Assay results as given in PubChem BioAssay.

test: FRG1 promoter luciferase signal modulators, primary screen, FRG1 inhibition for FSHD, cell-based, C2C12 myotubes, firefly/Renilla luciferase, luminescence (AID 1084); details: higher = more signal, called active from +8 up or from −8 down

z-score, inactive:
COC(=O)[C@@]1(Cc2ccc(F)cc2)[C@H]2c3cc(C(=O)N(C)C)n(Cc4ccc(OC)c(OC)c4)c3C[C@H]2CN1C(=O)c1ccccc1 0.619
CC(C)NC(=O)[C@@]1(C)c2ccccc2C(=O)N(Cc2cc(F)cc(C(F)(F)F)c2)[C@H]1c1ccc(CO)cc1 -1.31
O=C1NC(=O)C2C1C=CC(C(O)Cc1ccccc1)N2Nc1ccccn1 (stereo unspecified) -0.518
CC[C@@H](c1ccccc1)n1c(=O)n2n(c1=O)[C@H]1[C@H](O)[C@@H]3O[C@@H]3C(=NOCC(C)C)[C@H]1CC2 0.0491
COc1cccc([C@H]2Oc3ccc(OC)cc3C(=NO[C@H](C)c3cn([C@@H]4COC[C@H]4O)nn3)[C@@H]2O)c1 0.253
COCCOC(=O)N1C(=O)[C@@]2(c3cc(C#CCNC(N)=O)ccc31)[C@H](c1ccc(O)cc1)N1[C@H](c3ccccc3)[C@H](c3ccccc3)OC(=O)[C@H]1[C@@H]2C(=O)N1CCCCCCC1 -0.199
C[C@@H](c1ccccc1)N1C(=O)[C@H]2[C@H]3[C@H](O)C=CC(=O)[C@@H]3CC[C@H]2C1=O -0.608
CCCC[C@H]1OB(O)C[C@H]2C1=C(C)C[C@H]1C(=O)N(C)C(=O)[C@H]12 -0.252
CCCCc1nc2c(c3c1C[C@H](C)OC3)CN(CCC(C)C)CC2 0.607
C/C=C\[C@@H](NCc1ccccc1Br)[C@@H](O)Cc1ccccc1 -0.445
CC(=O)C[C@H](O)[C@@H](NC(=O)OC(C)(C)C)C(C)C 0.178
